Compounds with a hit are over-represented: about 3.3% of the library has one in this group of screens.
PI5P4Ka inh: blocks human PI5P4K alpha kinase activity | P48426 | PI5P4Kalpha enzyme, ADP-Glo luminescence, 60 min; active compounds read low | max response, % | 330,000 tested, 1.2% active | AID 652105; active means max response of -50% or lower; inconclusive means between -30% and -50%; inactive means -30% or higher; further: value at the top dose of about 77 µM; on the % scale 0 is the no-effect control and ±100 the full control effect
Target sequence (P48426 whole entry, looked up): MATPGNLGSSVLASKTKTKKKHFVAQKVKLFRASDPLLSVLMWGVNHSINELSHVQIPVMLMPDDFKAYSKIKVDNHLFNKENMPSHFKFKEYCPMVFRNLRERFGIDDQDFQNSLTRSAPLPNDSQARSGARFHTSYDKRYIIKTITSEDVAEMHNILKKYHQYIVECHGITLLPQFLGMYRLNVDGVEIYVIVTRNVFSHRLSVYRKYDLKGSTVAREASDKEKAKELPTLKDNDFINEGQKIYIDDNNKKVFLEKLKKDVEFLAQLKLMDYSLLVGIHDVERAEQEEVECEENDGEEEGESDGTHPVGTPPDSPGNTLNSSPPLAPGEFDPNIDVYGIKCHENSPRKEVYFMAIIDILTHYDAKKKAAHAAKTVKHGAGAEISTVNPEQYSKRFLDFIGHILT
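ADP-Glo luminescence end-point after a 60 min room-temperature kinase reaction. PI5P4Kalpha and substrate in HEPES pH 7.4 buffer with EGTA, 0.1% CHAPS and 5% DMSO; ATP at 5 microM final.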
LDHA block: blocks human lactate dehydrogenase A; P00338; purified LDHA, NADH/diaphorase-resazurin fluorescence; active compounds read low; activity change, % (values are at about 110 or 230 µM); 480,000 tested, 0.15% active; AID 1347041; in the data active means activity change below about -30%; inconclusive means mostly about -25% to -30%;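 further: plate controls were DMSO wells for no effect and wells without enzyme for full effect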
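LDH5 2 nM; NADH 0.06 mM, pyruvate 0.2 mM; 200 mM Tris pH 7.4, EDTA, Tween-20; 5 min RT. Detection: diaphorase 0.133 mg/mL + resazurin 37 µM, fluorescence ex540/em590 at 0 and 20 min; normalized to enzyme-free and DMSO wells.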
PI4K2A block: PI4K2A (human) kinase inhibition; Q9BTU6; purified PI4K2A, ADP-Glo luminescence, 1 h; active compounds read low; activity change, negative = inhibition, % at 76.9 µM; 420,000 tested, 0.13% active; AID 1346378; in the data active means activity change below about -50%; inconclusive means mostly about -30% to -49%;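 further: -100% = wells without enzyme as full effect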
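PI4K2A activity was measured by ADP-Glo luminescence: enzyme (4 ug/mL stock) and phosphatidylinositol (1.2 mM stock) in Tris pH 7.5/MgCl2/EGTA/Triton X-100 buffer were reacted with ATP (300 microM stock) for one hour at ambient temperature.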
DRD3 agonist: activates the human D3 dopamine receptor. max activation, %. D3R DiscoveRx beta-arrestin cells, luminescence, 90 min. 410,000 tested, 0.58% active; in the data active means max activation above about 30%; further: 0% is about no effect
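Cells at 1500/well, incubated overnight, then treated with pinned compounds (dopamine as control) for 90 min at 37 degrees C. DiscoveRx reagent added for 30 - 60 minutes at room temperature; luminescence read.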
DRD3 antagonist: antagonists of human D3 dopamine receptor; P35462; D3R cells, DiscoveRx beta-arrestin luminescence, antagonist mode; active compounds read low; max response, negative = inhibition, %; 360,000 tested, 2.5% active; in the data active means max response below about -50%; inconclusive means no clear call, values can overlap the other calls; further: on the % scale 0 is the no-effect control and ±100 the full control effect
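Cells expressing the human receptor were seeded at 1500 cells/well, incubated overnight at 37 degrees C in 5% CO2, then exposed to library compounds with dopamine controls for 90 minutes at 37 degrees C before luminescent detection.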
* hit, by the source's call; ? = inconclusive; · = not tested or not shown.

SMILES	PI5P4Ka inh	LDHA block	PI4K2A block	DRD3 agonist	DRD3 antagonist
Nc1ncnc2c1ncn2[C@@H]1O[C@H](CNC(=O)[C@@H](N)CO)[C@@H](O)[C@H]1O	2.2	0.3	-16.3	4.9	-12.8
Cn1nnc(NC(=S)NC(=O)Cc2ccccc2)n1	3.6	-7.9	-7.3	-12.4	-63.8*
O=C(O)c1ccccc1SC(F)F	·	-4.5	·	·	·
Cc1ccc(Cl)cc1NC(=O)N[C@@H](C(=O)O)C(C)C	·	-1.1	·	·	·
O=C1COc2ccccc2C(c2nnnn2Cc2ccccc2)N1Cc1cccs1 (stereo not given)	·	·	-1.4	·	·
CC1(C)CC(=O)C2=C(C1)OC1=C(C(=O)CC(C)(C)C1)C2c1cccc([N+](=O)[O-])c1	6.0	-2.5	-4.2	-12.5	-78.3*
CC1CCCN(CCOCCOc2ccc(Br)cc2Cl)C1 (stereo not given)	-7.5	?	2.7	0.2	-82.5*
Cc1ccc(C(=O)NCCSC(C)(C)C)cc1	3.0	0.9	-58.8*	4.2	3.1
Cc1ccc(/C(=N/Nc2nc3ccccc3s2)C2=C(O)c3ccccc3C2=O)cc1	-80.8*	-6.5	-23.8	8.2	-0.3
COc1cc(CN(C)CCc2ccccn2)cc(OC)c1OC	-13.8	-30.6*	10.4	-5.6	14.9
CCOC(=O)c1c(-c2ccccc2)csc1NC(=O)C(C)NCCCN1CCOCC1 (stereo not given)	2.2	-33.7*	7.8	-10.9	-13.1
Nc1nc2ccc(N3CCOCC3)cc2s1	-1.1	7.5	-1.7	-8.5	-76.0*
COc1cc(/C=c2\sc3n(c2=O)C(c2ccccc2)C(c2ccccc2)=NN=3)ccc1O (stereo not given)	0.2	-3.9	-1.9	-8.9	-76.1*
COc1ccccc1CNC(=O)c1nccnc1N	·	1.3	·	·	·
CCOc1ccccc1NC(=O)NCc1c(C)nn(CC)c1C	·	-1.0	·	·	·
Cc1cc(C)n(-c2nc(SCCN(C)C)c3c4c(sc3n2)CCCC4)n1	·	-2.5	6.4	-16.2	-71.0*
O=C(NCCN1CCCC1)c1ccc(Br)cc1	-6.2	-6.1	-1.2	-33.0	-76.8*
COc1ccc(NC(=O)N2CCCC(c3ccccc3)C2)cc1 (stereo not given)	0.9	-4.3	-3.1	32.8*	4.1
Oc1ccc(N2CCN(Cc3cc4c(cc3Br)OCCO4)CC2)cc1	-13.1	38.8	0.4	-17.5	-86.5*
Cc1nc2scc(-c3ccc(C(C)(C)C)cc3)c2c(=O)n1N	-19.7	-2.3	-11.1	30.5*	54.7
COc1ccccc1C(=O)N1CCC(N2CCN(c3ccccc3OC)CC2)CC1	-4.7	-15.2	-3.8	-44.8	-64.8*
O=C(Cc1ccccc1)Nc1c(NCC2CCCCC2)c2ccccc2oc1=O	·	1.3	·	·	·
Oc1ccc(Nc2ccccc2F)c2cccnc12	·	53.4	-51.9*	·	·
Nc1nc(O)c(Sc2ccccc2[N+](=O)[O-])c(=O)[nH]1	1.9	-51.7*	-1.2	-2.5	-20.6
O=c1c(Br)c(Br)cnn1-c1ccccc1	-1.0	-9.4	3.0	-10.9	-72.0*
SMILES	PI5P4Ka inh	LDHA block	PI4K2A block	DRD3 agonist	DRD3 antagonist
CCOC(=O)CN1C(=O)c2ccccc2C1=O	0.1	-15.4	-2.7	-1.3	0.4
COC(=O)C[C@H]1c2cc(F)ccc2S(=O)(=O)N1Cc1ccccc1	5.1	-1.6	-59.8*	-3.8	8.1
COc1ccc(C(=O)Nc2cc3c(cc2N2CCCC2)n(C)c(=O)c(=O)n3C)cc1OC	·	4.3	-1.9	1.0	·
Cc1nnc(CN2CCN(C(=O)N3CCCCC3)CC2)o1	·	-0.4	·	·	·
COc1ccc(C(=O)Nc2nc(-c3ccc([N+](=O)[O-])cc3)c(-c3ccc(OC)cc3)s2)cc1	6.6	-6.5	-3.6	-10.4	-52.4*
C[C@@H]1CCCN1c1cccc2c1S(=O)(=O)N(C1CC1)CCCO2	·	·	-0.5	·	·
CCc1ccc2c(CN3CCCC3c3cccc(OC)c3)cc(=O)oc2c1 (stereo not given)	·	0.3	·	·	·
Fc1ccccc1N1CCN(C2CCN(Cc3c[nH]c4ccccc34)CC2)CC1	·	3.1	0.3	-29.3	-60.2*
O=C(Nc1nnc(SCc2ccc(F)cc2)s1)c1ccc2c(c1)C(=O)N(c1ccccc1Cl)C2=O	-1.8	-10.8	-0.2	52.7*	48.8
O=C(NC(c1ccc(-c2ccccc2)cc1)c1cnccn1)C1CCN(Cc2ccc(Cl)c(Cl)c2)CC1 (stereo not given)	26.1	-5.2	3.6	-13.5	-57.4*
COc1ccc(OC(=O)N2C/C(=C/c3ccccc3)C(=O)/C(=C\c3ccccc3)C2)cc1	-2.7	-1.1	21.9	-7.9	-15.0
O=C(/C=C/c1ccc([N+](=O)[O-])cc1)NC1CC2CCC1C2 (stereo not given)	-51.8*	1.4	-6.4	-10.8	-2.4
CCOc1ccc(Nc2n[nH]c(=S)s2)cc1	-76.4*	-12.9	0.5	-2.0	-14.0
c1ccc(-c2nnc(CN3CCN(C(c4ccccc4)c4ccccc4)CC3)o2)cc1	-0.7	1.5	-1.2	-10.5	-56.0*
O=C(CN1CCN(c2ccccc2F)CC1)c1c[nH]c2ccccc12	16.9	1.9	-8.5	-2.7	?
O=C(Nc1ccccc1)Nc1nnc([C@@H]2C[C@H](O)[C@@H](CO)O2)s1	2.2	-4.3	-2.0	-11.8	-67.8*
COC(=O)C(O)(c1ccc(N(C)C(=O)Nc2ccc(Cl)cc2)cc1)C(F)(F)F (stereo not given)	·	1.1	·	·	·
CCCc1cc(=O)oc2cc(OCC(=O)Nc3ccc(S(N)(=O)=O)cc3)ccc12	-3.6	-37.3*	?	-4.7	-12.7
Cc1ccc(C)n1-c1ccc(C(=O)NN)cc1	?	0.2	-81.6*	9.2	-4.1
CCOC(=O)N=S(N)(=O)c1ccc(Cl)cc1 (stereo not given)	?	-2.7	-2.8	-0.9	-22.2
O=C(COC(=O)c1ccco1)Nc1nc2ccc([N+](=O)[O-])cc2s1	-53.6*	-9.5	-3.8	-5.1	-10.2
N#Cc1cccc(NC(=O)COC(=O)c2ccc3ccccc3n2)c1	·	-19.1	·	·	·
Cc1ccccc1NC(=O)/C=C/c1ccc([N+](=O)[O-])s1	2.5	-2.5	-5.7	-9.0	-50.7*
COc1cccc(CN2C(=O)c3ccccc3NC2c2ccc(OC)c(COc3ccc(NC(C)=O)cc3)c2)c1 (stereo not given)	·	7.1	·	·	·
COc1cc2[nH]c(=O)c(C(=O)NCCCN3CCCCC3)c(O)c2cc1OC	-1.0	7.4	-0.7	-5.2	-56.9*
COc1ccc(C(NC(=O)C2CCN(CCOc3ccc(Cl)cc3Cl)CC2)c2cccs2)cc1 (stereo not given)	4.1	-2.5	-4.8	61.2*	255.2
CCOC(=O)c1c(C)oc2c1c(C=NCC1CCCO1)c(O)c1ccccc12 (stereo not given)	-2.5	13.9	3.9	-0.1	?
Cc1cc(NC(=O)CCN2CCCCC2)ccc1Br	-3.6	-1.1	5.7	-17.7	-21.9
